# Sampled rows, rich in hits. Any-hit rate of the full collection: about 4.2%.
# TIM10 inh: TIM10 yeast growth inhibition | S. cerevisiae TIM10 strain growth, BacTiter-Glo luminescence, 24 h | inhibition, % at 10 µM | 1.4% of 330,000 active | AID 463195;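 active = inhibition of 40% or more at the single tested concentration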;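 note: wild-type TIM10 isogenic control strain grown at permissive 25 °C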
# tim23-1 inh: growth inhibitors of tim23-1 mutant yeast. S. cerevisiae tim23-1 growth, BacTiter-Glo luminescence, 24 h. inhibition, % at 20 µM. 1.3% of 330,000 active. AID 463212;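 active = growth inhibition of the mutant yeast at or above 50%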;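 note: temperature-sensitive mutant grown at 25 °C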
# PfHsp90 yeast 2: growth inhibition of yeast expressing Plasmodium Hsp90 | AID 504621 | inhibition, % at 9.4 µM | S. cerevisiae expressing PfHsp90, BacTiter-Glo ATP, 48 h; yeast lacking PDR1 and PDR3 efflux regulators | 0.32% of 310,000 active;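 active = every replicate shows inhibition above about 80%, whatever the replicate mean, limit read from the data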
# NALP1 inh: NALP1 inhibition; S. cerevisiae NALP1/ASC/caspase-1 growth, X-gal OD620, 72 h; inhibition, % at 10 µM; 0.61% of 280,000 active; AID 2071; in the data active = inhibition mostly above about 24%, no sharp cut-off; inactive = mostly below about 32%
# NALP3 yeast inh: NALP3 inhibition in yeast | inhibition, % at 10 µM | Yeast reconstituted NLRP3/ASC/caspase-1, beta-gal luminescence, 24 h | 0.39% of 330,000 active | AID 2825;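 active = inhibition of 50% or more; inactive = inhibition below 50%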
# tim10-1 inh: inhibits growth of tim10-1 mutant yeast; S. cerevisiae tim10-1 ts strain growth, BacTiter-Glo, 24 h; inhibition, % at 20 µM; 2.2% of 330,000 active;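 active = inhibition of at least 40%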;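 note: mutant grown at 25 °C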
# tim10-1 confirm: confirmation of tim10-1 mutant yeast growth inhibitors; shares compounds with tim10-1 inh; S. cerevisiae tim10-1 ts strain growth, BacTiter-Glo, 24 h; inhibition, % at 20 µM; 56% of 7,400 active; AID 463213;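 active = inhibition of yeast growth at or above a set limit in either of two repeat tests at 20 µM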;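 note: tim10-1 mutant grown at permissive 25 °C to find synthetic lethal compounds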
# TIM10 conf: confirmation of TIM10 yeast growth inhibitors | shares compounds with TIM10 inh | S. cerevisiae tim10 strain growth, BacTiter-Glo luminescence, 24 h | inhibition, % at 10 µM | 63% of 4,600 active | AID 463215;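 active = inhibition of yeast growth at or above a set limit in either of two replicates at 10 µM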; note: this counterscreen used the strain with wild-type TIM10
# tim23-1 conf: tim23-1 yeast growth inhibition, confirmed | shares compounds with tim23-1 inh | 83% of 4,400 active | inhibition, % at 20 µM | AID 463218 | S. cerevisiae tim23-1 growth, BacTiter-Glo luminescence, 24 h;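 active = inhibition above about 39% in either of two replicate wells at 20 µM, limit read from the data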;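 note: temperature-sensitive tim23-1 mutant grown at 25 °C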
# Numbers stand for hits; - = inactive; . = no result given.
SMILES,TIM10 inh,tim23-1 inh,PfHsp90 yeast 2,NALP1 inh,NALP3 yeast inh,tim10-1 inh,tim10-1 confirm,tim23-1 conf,others
COC(C/C=C\C(=O)[C@@H](C)OCc1ccccc1)OC,-,52,.,.,-,41,-,45,
COc1ccc(NC(=O)Cn2c(NCC(C)O)nc3ccccc32)cc1Cl (centres undefined),-,-,-,-,-,-,.,.,
Cc1cccc(-c2nc3sc(C)cc3c(=O)o2)c1,-,-,-,-,-,-,.,.,
Nc1ccc(N=Nc2ccccc2)c2ccccc12,65,80,-,-,-,49,39,-,TIM10 conf=75
Cc1ccc(C(=O)Nc2ncc(Cc3ccccc3)s2)o1,49,57,-,-,-,53,50,54,TIM10 conf=50
O=C(/C=C/c1ccccc1Cl)c1ccc(O)cc1,-,63,110,-,-,40,-,59,
CC(C)(C)n1cc(S(=O)(=O)c2ccccc2)[nH]c1=O,-,-,-,-,-,-,.,.,
Cc1nnc(C)n1/N=C/c1cc(Br)cc(Br)c1O,63,63,101,-,-,56,32,85,TIM10 conf=-
Cc1cc(C)n2nc(/C(C#N)=C/c3ccccn3)c(C#N)c2n1,51,52,-,-,-,62,58,75,TIM10 conf=52
O=C(/C=C/c1c(Cl)cccc1Cl)n1cccn1,41,60,.,-,-,56,57,85,TIM10 conf=55
CCOC(=O)C(C)(C)Sc1ncnc2nc[nH]c12,-,-,-,-,-,-,.,.,
COC(=O)c1ccccc1NC(=O)CSc1nnnn1C1CCCCC1,-,-,-,-,-,-,.,.,
CC1C/C(=C/c2ccco2)C(=O)/C(=C/c2ccco2)C1 (centres undefined),-,54,.,-,-,54,32,43,
COc1ccc(-n2nc(C#N)c(Cl)cc2=O)cc1,-,61,-,-,-,47,-,48,
Cc1cc(C)n(-c2nc(NCCO)c3c4c(sc3n2)CCCC4)n1,-,-,.,-,-,-,.,.,
Cc1ccc(N2C(=O)CC(Sc3ncn[nH]3)C2=O)cc1C (centres undefined),56,77,-,40,-,47,53,49,TIM10 conf=55
CCCN(CCC)C(=O)c1cc([N+](=O)[O-])cc2c1-c1ccc([N+](=O)[O-])cc1C2=C(C#N)C#N,-,74,.,-,-,67,67,75,
Brc1ccccc1OCCCOc1cccc2cccnc12,-,-,-,-,-,-,.,.,
Cc1ccc(OCC(=O)N/N=C/c2ccc([N+](=O)[O-])o2)cc1,47,51,-,-,-,44,47,-,TIM10 conf=50
O=C(NNC(=O)c1ccc(S(=O)(=O)N2CCCC2)cc1)c1ccc(Br)cc1,-,-,.,.,-,-,.,.,
O=C(COc1ccc2c3c(c(=O)oc2c1)CCCC3)NCCCn1ccnc1,-,-,-,-,-,-,.,.,
O=C1CS(=O)(=O)N(Cc2ccccc2F)c2ccc(Br)cc21,-,72,-,.,.,41,47,61,
CC(NC(=O)CNC(=O)C1CCCCC1)c1cccc(Cl)c1 (centres undefined),-,-,-,-,-,-,.,.,
O=C1N=C(N2CCOCC2)S/C1=C/c1ccc(-c2ccccc2Cl)o1,-,-,-,-,-,-,.,.,
CCN(CC)c1ncnc2c1nnn2C,.,.,-,.,.,.,.,.,
SMILES,TIM10 inh,tim23-1 inh,PfHsp90 yeast 2,NALP1 inh,NALP3 yeast inh,tim10-1 inh,tim10-1 confirm,tim23-1 conf,others
COc1ccccc1CNS(=O)(=O)c1ccc(N2CCCC2)cc1Br,-,-,-,.,.,-,.,.,
CC(C(=O)N1CCc2ccccc21)N1CCN(S(=O)(=O)c2cccc(C(F)(F)F)c2)CC1 (centres undefined),-,-,-,.,-,-,.,.,
CC(C)(C)C(=O)CSc1nnc(Nc2ccccc2)s1,-,-,-,-,-,-,.,.,
CC(=O)Cc1nsc(NC(=O)c2ccc(-c3ccccc3Cl)o2)n1,-,51,-,-,-,48,43,51,
COc1ccccc1NC(=O)C1CCCN(c2ncnc3c2nc2n3CCCCC2)C1 (centres undefined),-,-,-,-,-,-,.,.,
CCOC(=O)C1=C(C)N=C2SC(C(=O)OC)=CC(=O)N2C1c1ccc(F)cc1 (centres undefined),77,86,-,-,-,75,81,78,TIM10 conf=84
CC(=O)c1ccccc1Oc1nc(CN2CCOCC2)nc2scc(-c3cccs3)c12,-,-,-,-,-,-,.,.,
COc1ccc([N+](=O)[O-])c(S(=O)(=O)c2ccc(Cl)cc2)n1,83,53,109,-,-,75,73,86,TIM10 conf=94
CCOC(=O)C1CCCN(C(=S)NC(=O)c2cc(Br)ccc2Cl)C1 (centres undefined),-,55,-,.,-,40,-,44,
COc1cc(Nc2ccccn2)cc(C(=O)Nc2cccc(C(F)(F)F)c2)c1,-,51,-,.,-,49,36,65,
NC(=O)CC(NC(=O)c1cccc(Br)c1)c1ccc(NCC2CC2)c([N+](=O)[O-])c1 (centres undefined),-,-,-,-,-,-,.,.,
CCCNC(=O)c1cccc(S(=O)(=O)N2CC3(C)CC2CC(C)(C)C3)c1 (centres undefined),-,59,-,.,-,41,33,49,
O=C(CN(C(=O)C1COc2ccccc2O1)c1ccccc1)NCC1CCCO1 (centres undefined),-,-,-,-,-,-,.,.,
C/C(CC(=O)Nc1ccc(Cl)c(C(F)(F)F)c1)=N\NC(=O)c1ccccc1O,-,57,-,-,-,47,39,41,
CC(C)(Oc1ccc(Cl)cc1)C(=O)OCC(=O)NCCc1ccccc1,-,-,-,-,-,-,.,.,
O=c1c(Cl)c(N2CCN(c3ccccc3)CC2)cnn1C12CC3CC(CC(C3)C1)C2,-,-,-,-,-,-,.,.,
CCc1cc(C(=O)c2ccc(OC)cc2)c(NC(=O)CC(C)(C)CC(=O)O)s1,-,-,-,.,-,-,.,.,
CC1CCCCC1NC(=O)/C(C#N)=C/c1ccccc1F (centres undefined),85,84,121,-,-,89,87,84,TIM10 conf=88
Clc1ccc(/C(Cc2nc3ccccc3[nH]2)=N\Nc2ccccc2)cc1,56,53,-,28,-,46,-,45,TIM10 conf=56
CCc1cc2c(=O)nc3n(c2s1)Cc1ccccc1/C3=C(/O)c1ccccc1Cl,-,66,-,-,-,59,42,40,

# Bioassay records (PubChem)
